# MITF act – activators of MITF-driven TRPM1 promoter reporter, primary screen, cell-based, SK-MEL-5, luciferase, single point; SK-MEL-5 TRPM1-promoter luciferase, 24 h; % of positive control, neutral wells = 0; activation, % at 12.5 µM; 300,000 compounds, 0.75% hits; AID 588334, 2011;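 active = mean activation of at least 80% with every replicate also reaching 80%; inconclusive = mean reaches 80% but some replicate falls short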
# AHR activator – AHR activators, primary screen, cell-based, luminescence, luciferase reporter, human. 320,000 compounds, 2.5% hits. activation, % at 5 µM. AHR-responsive luciferase reporter cells; in the data active = activation above about 47%
# Target sequence (P35869 whole entry, looked up): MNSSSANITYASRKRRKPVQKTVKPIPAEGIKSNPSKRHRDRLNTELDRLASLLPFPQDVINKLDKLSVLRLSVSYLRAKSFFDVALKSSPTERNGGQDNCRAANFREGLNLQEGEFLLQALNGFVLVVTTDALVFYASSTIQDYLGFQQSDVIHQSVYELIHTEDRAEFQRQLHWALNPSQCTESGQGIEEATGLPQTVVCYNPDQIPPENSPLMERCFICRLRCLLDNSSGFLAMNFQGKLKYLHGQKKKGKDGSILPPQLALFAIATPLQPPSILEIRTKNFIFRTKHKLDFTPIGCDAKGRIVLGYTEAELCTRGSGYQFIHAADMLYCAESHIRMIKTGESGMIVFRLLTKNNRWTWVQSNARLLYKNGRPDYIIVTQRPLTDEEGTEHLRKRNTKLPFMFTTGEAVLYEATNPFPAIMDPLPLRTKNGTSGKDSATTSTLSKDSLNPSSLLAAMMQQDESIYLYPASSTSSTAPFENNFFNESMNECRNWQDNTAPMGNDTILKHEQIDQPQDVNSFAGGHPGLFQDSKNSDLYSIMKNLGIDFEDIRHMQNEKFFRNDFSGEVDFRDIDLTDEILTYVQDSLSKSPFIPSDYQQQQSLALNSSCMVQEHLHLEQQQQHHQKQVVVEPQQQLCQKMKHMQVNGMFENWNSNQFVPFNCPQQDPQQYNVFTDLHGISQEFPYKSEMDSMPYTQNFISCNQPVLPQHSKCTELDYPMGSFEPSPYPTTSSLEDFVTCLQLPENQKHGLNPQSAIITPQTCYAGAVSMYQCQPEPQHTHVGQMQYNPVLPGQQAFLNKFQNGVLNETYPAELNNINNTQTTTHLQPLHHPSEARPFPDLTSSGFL
# FXN GAA850 act – FXN promoter activators, primary screen, cell-based, luciferase luminescence, HEK293 lucGAA850 | 360,000 compounds, 0.56% hits | AID 540364, 2011 | HEK293 lucGAA850 FXN promoter luciferase reporter, 24 h; percent of 10 µM SAHA response | activation, % at 6 µM;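 active = activation above the average of all compounds screened plus 3 SD, cutoff fixed separately per campaign, cut at about 7.5% in these data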
# Wnt bcat act – Wnt/beta-catenin pathway activators, primary screen, cell-based, plate reader, single point; Wnt/beta-catenin reporter cell assay, activator; activation, % at 9.35 µM; 300,000 compounds, 1.2% hits; in the data active = activation above about 30%, passing the limit was not always enough; inconclusive = no clear call, values can overlap the other calls
# esBAF inh – Bmi1 luciferase reporter increase in mESCs, primary screen, esBAF inhibitor project, mouse ES cells, Bmi1 luciferase knock-in, single point. AID 602393, 2012. 350,000 compounds, 2% hits. reporter increase, % at 12.5 µM. 24 h; 100% = twice the neutral-well signal; in the data active = activation above about 40%; inconclusive = no clear call, values can overlap the other calls;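 note: a rise in the Bmi1 reporter signal indicates esBAF inhibition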
# Hits are given with their value; - = inactive; ? = inconclusive; . = no result shown. This is a sample that favours compounds with a hit; in the whole collection about 4.2% have one here.
SMILES,MITF act,AHR activator,FXN GAA850 act,Wnt bcat act,esBAF inh
CCN(CC)CCNC(=O)c1cc2c(-c3cccc(OC)c3)nn(C)c2s1,-,47.8,-,-,.
CCCCn1cnc2c(sc3nc4c(cc32)CSC(C)(C)C4)c1=O,-,-,-,-,47
O=C(c1ccco1)n1nc(-c2ccccc2)nc1SCc1ccccc1,-,-,-,41,47
CC(=O)Oc1ccc2c(c1)C(=O)c1ccccc1CO2,-,-,-,-,.
Cc1csc(NC(=O)c2ccoc2C)n1,.,-,-,.,42
C[C@@H]1CN([C@@H](C)CO)S(=O)(=O)c2ccc(-c3cccc(C#N)c3)cc2O[C@@H]1CN(C)C(=O)C1CC1,.,.,.,.,-
COc1ccc(C(=O)NCCn2cc(SCC(=O)N3CCOCC3)c3ccccc32)cc1,-,-,-,.,42.2
COc1ccc(NC(=O)N(C)C[C@H]2Oc3ccc(NS(=O)(=O)c4ccccc4)cc3CC(=O)N([C@@H](C)CO)C[C@H]2C)cc1,.,.,.,.,-
CO[C@H]1CN(C)C(=O)c2cc(NC(=O)Nc3ccccc3)ccc2OC[C@H](C)N(C(=O)CN(C)C)C[C@@H]1C,.,.,.,.,-
Cc1cc(C)cc(N=Cc2c(O)c3ccccc3oc2=O)c1,-,-,-,-,.
CC(=O)N(C)C[C@H]1Oc2cc(C#Cc3ccccc3)ccc2S(=O)(=O)N([C@@H](C)CO)C[C@H]1C,.,.,.,.,-
O=C(CC(=O)c1ccccn1)c1ccccc1,-,.,-,50,.
Cc1ccc2c(c1)-c1cc(C)nn1C(c1sccc1C)N2 (configuration not stated),.,-,-,.,-
CCCCc1nc2cc(C(=O)N3CCCCC3CC(=O)OCC)ccc2o1 (configuration not stated),-,-,-,-,56
CCn1c(SCC(=O)NCC2CCCO2)nnc1-c1ccc(Cl)cc1 (configuration not stated),-,-,-,-,-
COc1ccccc1CNC(=O)C[C@H]1CC[C@@H](NC(=O)CC2CC2)[C@@H](CO)O1,.,.,.,.,-
C=CCNc1ncnc2c1cnn2-c1cccc(C)c1,-,-,-,-,-
O=C(COc1ccc2c(c1)OCO2)NC12CC3CC(CC(C3)C1)C2,-,55,-,.,-
COc1ccc(NC(=O)N(C)C[C@H]2Oc3ccc(NS(=O)(=O)c4ccc(OC)cc4)cc3C(=O)N([C@@H](C)CO)C[C@H]2C)cc1,.,.,.,.,-
Cn1c(SCC(=O)NCC2CCCO2)ncc(C(=O)Nc2ccc(Cl)cc2)c1=O (configuration not stated),-,55.9,-,-,-
O=c1c2c(nc3cc(-c4ccc(Br)cc4)[nH]n13)CCCC2,109.4,-,-,-,-
c1csc(-c2ccc(N3CCOCC3)nn2)c1,-,-,-,33.5,-
Cc1noc(C)c1NC(=O)N(C)C[C@H]1Oc2ncc(C#CC3CC3)cc2C(=O)N([C@H](C)CO)C[C@H]1C,.,.,.,.,-
COCOc1ccc(-c2cc(=O)c3c(O)cc(OCOC)cc3o2)cc1,.,-,-,-,88
Cc1noc(C)c1NC(=O)Nc1ccc2c(c1)C(=O)N([C@H](C)CO)C[C@@H](C)[C@H](CN(C)S(=O)(=O)c1ccccc1)OCCCC[C@@H](C)O2,.,.,.,.,-
SMILES,MITF act,AHR activator,FXN GAA850 act,Wnt bcat act,esBAF inh
COc1ccccc1OC(C)C(=O)Nc1ccc2c(c1)OCCO2 (configuration not stated),-,-,-,-,-
COc1ccc(NC(=O)c2nc[nH]c2C(=O)N[C@@H](C)c2ccccc2)cc1,-,48,-,-,-
COCC(=O)Nc1ccc2c(c1)OC[C@@H](C)N(C(=O)C1CCCC1)C[C@H](C)[C@@H](OC)CN(C)C2=O,.,.,.,.,-
COc1ccc(C(=O)CSC2=C(C#N)C3(CCCCC3)C(C#N)=C(N)N2)cc1,-,52,-,.,-
O=C(NCC1CC1)[C@@H]1[C@@H](CO)[C@@H]2Cn3c(cccc3=O)[C@@H]2N1C(=O)Nc1ccccc1,.,.,.,.,-
O=C(Nc1nc2ccccc2[nH]1)c1cccc([N+](=O)[O-])c1,-,50,-,?,.
COc1cc(O)c2c(=O)cc(-c3ccccc3)oc2c1,95,-,-,-,50
CC(=O)Nc1ccc(-c2csc(Nc3cccc(C)n3)n2)cc1,87,.,-,48,.
Cn1cnc2cc(NC(=O)c3cccs3)ccc21,93,-,-,-,.
O=C(CSc1nc2ccccc2[nH]1)N=Nc1c(O)[nH]c2ccccc12,-,53,-,.,.
COc1ccccc1C(=O)Nc1cc(Cl)ccc1-n1cncn1,-,49,-,-,.
Cc1ccccc1NC(=O)C1CCCN1S(=O)(=O)c1cccc2cccnc12 (configuration not stated),-,-,-,.,-
O=c1cc(-c2ccc(O)cc2)oc2cc(O)cc(O)c12,94,-,-,46,?
c1ccc2c(c1)NC1(CCCC1)n1c-2nc2ccccc21,?,-,-,-,75
COc1ccc(S(=O)(=O)N[C@H]2C=C[C@@H](CC(=O)NCc3ccccc3F)O[C@H]2CO)cc1,.,.,.,.,-
COc1ccc(/C=N/Nc2ccc(C(=O)O)cc2)c(OC)c1OC,124,-,-,-,91
CC(C)c1ccc(NC(=O)C2=NNC(=O)CC2)cc1,-,-,-,?,.
CCCN1[C@@H]2c3ccc(-c4ccccc4F)c(=O)n3C[C@H]1[C@H](CO)[C@H]2C(=O)NCC,.,.,.,.,-
C[C@@H]1CN([C@@H](C)CO)C(=O)c2cc(-c3cccnc3)cnc2O[C@H]1CN(C)C(=O)C1CCC1,.,.,.,.,-
Cc1nn(-c2ccc(N3CCCCC3)nn2)c(C)c1CCC(=O)Nc1cc(F)ccc1F,-,-,-,-,63
c1ccc(N2CCN(c3nc4cc5c(cc4s3)OCCO5)CC2)cc1,.,-,-,?,48
CN(C)S(=O)(=O)c1ccc(N2CCCC2)c(C(=O)NC(c2ccccc2)c2ccccc2)c1,.,-,-,.,-
C[C@@H]1CCCCO[C@H](CN(C)C(=O)NC2CCCCC2)[C@H](C)CN([C@@H](C)CO)C(=O)c2cc(NC(=O)CCCN(C)C)ccc2O1,.,.,.,.,-
O=C(/C=C/C=C/c1ccc2c(c1)OCO2)N1CCCCC1,98,-,-,-,51
COc1ccc(C(=O)COC(=O)CCc2ccccc2)cc1,-,-,-,-,-
SMILES,MITF act,AHR activator,FXN GAA850 act,Wnt bcat act,esBAF inh
Cc1ccc(S(=O)(=O)N(C)C[C@@H]2Oc3c(NC(=O)Nc4ccc(F)cc4)cccc3C(=O)N([C@@H](C)CO)C[C@@H]2C)cc1,.,.,.,.,-
CSc1cccc(NC(=O)c2[nH]c(C)c(C(C)=O)c2C)c1,133,-,-,-,65
Oc1ccc(NC(=S)N=Nc2c(O)[nH]c3ccccc23)cc1,-,-,-,?,65
COc1ccc(CN2[C@@H](CO)[C@@H]3c4ccccc4N(C(=O)CC(F)(F)F)C[C@@H]32)cc1,.,.,.,.,-
COc1ccc(/C=N/Nc2ccc([N+](=O)[O-])cc2)cc1Cn1cc([N+](=O)[O-])cn1,-,69,-,.,-
N=c1c(C(=O)NC2CCCC2)cc2c(=O)n3ccccc3nc2n1C1CCCC1,-,-,-,.,-
CO[C@@H]1CN(C)C(=O)c2cc(NC(=O)c3cc(C)on3)ccc2OC[C@@H](C)N(C(=O)C2CC2)C[C@H]1C,.,.,.,.,-
Cn1c(N)c(C(=O)/C=C/c2ccccc2)c(=O)[nH]c1=O,-,47.3,-,-,.
CC(=O)N1[C@H](CNC(=O)CN2CCOCC2)[C@H](c2ccccc2)[C@@H]1CO,.,.,.,.,-

# Source: PubChem BioAssay (several laboratories)
